These are literature values, as cited in PubChem BioAssay AID977611.

The data set can be described thus: PubChem AID 977611. Conditions: PDB protein-ligand complexes, literature Kd.

The campaign covered roughly 3,900 compounds. About 3,900 (100%) were called active. Cut-off not given; nearly all actives show Kd up to about 4200 µM. The set was probably picked from earlier hits. Some of the results follow. Where a SMILES comes first, the peptide text is derived from it. Non-standard residues stand in square brackets, D forms with d. Square brackets hold non-standard residues; d marks the D form. Residues, ends and D or L forms follow the SMILES beside them. Peptide text beside a SMILES is read from it. Orn(CH(NH2)2) = NC(N)NCCC[C@H](N)C(=O)O

With `CC[C@H](C)[C@H](NC(=O)[C@H](CCC(=O)O)NC(=O)[C@H](C)NC(=O)[C@H](CCC(N)=O)NC(=O)[C@H](CO)NC(=O)[C@H](CC(C)C)NC(=O)[C@@H](NC(=O)[C@@H](N)CO)[C@@H](C)CC)C(=O)N[C@@H](CC(=O)O)C(=O)N[C@@H](C)C(=O)N[C@@H](CC(C)C)C(=O)N[C@@H](CC(C)C)C(=O)N[C@@H](CC(N)=O)C(=O)O` (H-SILSQAEIDALLN-OH), the Kd – broadly, a measure of binding affinity in units of concentration – (protein: double mutant Chemotaxis protein cheYD13K Y106W, PDB entry 1u8t) was 55 µM (active). For H-SEAAASTAVVIA-OH, the Kd (protein: human antithrombin, PDB entry 1br8) was 18 µM (active). For `CC[C@H](C)[C@H](NC(=O)[C@H](CC(C)C)NC(=O)[C@H](CCCCN)NC(=O)[C@H](CCC(N)=O)NC(=O)[C@@H](N)CCC(=O)O)C(=O)N[C@@H](CO)C(=O)N[C@@H](CCC(=O)O)C(=O)N[C@@H](CCC(=O)O)C(=O)N[C@@H](CC(=O)O)C(=O)N[C@@H](CC(C)C)C(=O)N[C@@H](CC(N)=O)C(=O)O` (H-EQKLISEEDLN-OH), the Kd (protein: Monoclonal anti-c-myc antibody 9E10, PDB entry 2or9) is 0.5 µM (active). Turning to `Cn1c(CNc2ccc(C(=N)N)cc2)nc2cc(C(=O)N(CCC(=O)O)c3ccccn3)ccc21`, the Kd (protein: humanized anti dabigatran Fab, PDB entry 4jn2) is 2.1e-06 µM (active). Regarding `CCC1=CNN2C(NCc3ccc[n+]([O-])c3)CC(N3CCCC[C@H]3CCO)NC12` (stereo not given in full), the Kd (protein: Bromodomain testis-specific protein, PDB entry 4kcx) is 37 µM (active).

Take `CCCCCCCC(=O)O[C@@H]1[C@@H](OC(=O)[C@@H](C)CC)[C@@H](C)[C@H]2[C@H]1[C@@](C)(OC(C)=O)C[C@H](O[C@@H](O)CCC)[C@@]1(O[C@H](O)CCC)[C@H]2O[C@@H](O)[C@@]1(C)O`: the Kd (protein: SERCA1a, PDB entry 4j2t) is 0.011 µM (active).

Regarding `CC(C)C[C@H](NC(=O)CNC(=O)[C@H](CC(C)C)NC(=O)[C@@H](NC(=O)[C@H](CC(C)C)NC(=O)[C@H](CCC(N)=O)NC(=O)[C@@H](N)CCCNC(N)N)C(C)C)C(=O)O` (HELM PEPTIDE1{[NC(N)NCCC[C@H](N)C(=O)[*:2]].Q.L.V.L.G.L}$$$$V2.0), the dissociation constant Kd (protein: DNA polymerase III, PDB entry 1ok7) was 1.2 µM (active). In the case of `CC[C@H](C)[C@H](NC(=O)[C@H](CCSC)NC(=O)CNC(=O)[C@H](CCCNC(N)N)NC(=O)[C@@H](N)CCC(N)=O)C(=O)O` (H-Q[Orn(CH(NH2)2)]GMI-OH), the Kd (protein: Response regulator aspartate phosphatase F, PDB entry 4i9c) is 3.1 µM (active). For the molecule `CC[C@H](C)[C@H](NC(=O)[C@H](CC(=O)O)NC(=O)[C@H](CCC(=O)O)NC(=O)[C@H](CC(C)C)NC(=O)CNC(=O)[C@H](C)NC(=O)[C@H](C)N)C(=O)N[C@H](C(=O)N[C@@H](CCCNC(N)N)C(=O)N[C@@H](CCCCN)C(=O)N[C@@H](C)C(=O)N[C@@H](CC(C)C)C(=O)N[C@@H](CCSC)C(=O)NCC(=O)N[C@H](C=O)CO)[C@@H](C)CC` (H-AAGLEDII[Orn(CH(NH2)2)]KALMGS-aldehyde), the dissociation constant Kd (protein: Glucocorticoid receptor, PDB entry 3h52) was 14 µM (active). Take `CSCC[C@H](NC(=O)[C@H](CC(C)C)NC(=O)[C@H](C)NC(=O)[C@@H](NC(=O)[C@H](CC(N)=O)NC(=O)[C@H](CO)NC(=O)CNC(=O)[C@H](CCCNC(N)N)NC(=O)[C@H](CCCNC(N)N)NC(=O)[C@H](CCC(=O)O)NC(=O)[C@H](CCC(N)=O)NC(=O)[C@H](CC(C)C)NC(=O)[C@@H](N)CCCNC(N)N)C(C)C)C(=O)N[C@@H](CC(C)C)C(=O)N[C@@H](CC(=O)O)C(=O)N[C@@H](CS)C(=O)O` (H-[Orn(CH(NH2)2)]LQE[Orn(CH(NH2)2)][Orn(CH(NH2)2)]GSNVALMLDC-OH): for the setting “protein: Mitogen-activated protein kinase 1, PDB entry 2gph”, the Kd is 5 µM (active).
